# Test results as given in the supplement of paper PMC6555819.
# Columns and labels:
# Test in all cases: PBM binding z-score (relative to random genomic background probes); higher = stronger binding; sequences stand for … in GC…GCGATTGACAGCGTAGAATGAAGG
# [1] = test system: RARb homodimer (NR concentration 270 nM)
# Procedure, shortened: (§1)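 Binding z-scores were set against random background probes. The data came from custom Agilent 4×180K protein-binding microarrays carrying double-stranded probes with 34-nt variable regions, incubated 1 h with ligand-free nuclear receptor dimers. Partner-specific antibodies detected binding, and scanned fluorescence was regression-normalized.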
# [2] = test system: RARg:RXRa (NR concentration 270 nM, RXRa partner concentration 90 nM)
# Procedure, shortened: as §1
# [3] = test system: RARg homodimer (NR concentration 270 nM)
# Procedure, shortened: as §1
# [4] = test system: RXRa DBDmut IVT, anti-RXR (DBD mutation: RXRa K156A/R161A, NR concentration 90 nM)
# Procedure, shortened: as §1
# [5] = test system: RXRa homodimer (NR concentration 180 nM)
# Procedure, shortened: as §1
# [6] = test system: THRa:RXRa (NR concentration 90 nM, RXRa partner concentration 90 nM)
# Procedure, shortened: as §1
# [7] = test system: THRa homodimer (NR concentration 90 nM)
# Procedure, shortened: as §1
# [8] = test system: VDR homodimer (NR concentration 270 nM)
# Procedure, shortened: as §1
Sequence,PBM binding z-score [1],PBM binding z-score [2],PBM binding z-score [3],PBM binding z-score [4],PBM binding z-score [5],PBM binding z-score [6],PBM binding z-score [7],PBM binding z-score [8]
CCAGACAGGTGAGAAGGTAATTCAGCCTCGATTA,0.446,0.488,0.401,-0.0232,0.24,0.0341,0.0221,-0.0971
CGAACTAGGCCATTGACAGGACAGTGAATAGTAA,0.319,0.281,0.586,0.349,0.0322,0.198,-0.102,-0.193
TCTAGTTTGTCAAAGGTCACACACTCGAAATGCG,4.86,6.06,5.71,2.14,6.98,4.07,1.98,2.58
CCGACAGGGGCAAAGGTTACCATACTCAGTACGA,2.32,3.95,2.17,1.26,5.03,2.17,-0.142,0.724
AGAATGAGGTTAAGATCAGGGACACAGAATACAT,1.6,2.36,2.14,1.14,2.48,3.39,2,1.12
CTACCAAGCTGAACAAGGTCGTTGATTACTATTC,1.13,0.311,0.109,1.3,0.787,1.86,1.46,2.1
CGTCCAAGGTCTGCAGGTCAGTGAAAGCGACGTG,2.06,1.26,1.8,0.0779,0.794,1.12,-0.0329,-0.462
GCAGACAGGTGAAACGTAGGTAACTCAGGGTGGC,0.622,0.956,0.393,-0.48,0.858,1.2,-0.606,-0.684
GCTTGTAGATCAAGGTTAAGAAGGACTAAGCTAA,0.182,0.382,0.268,-0.0285,0.716,1.18,-0.165,-0.0273
ATCCCTAGGTAAAGTTCAGTGAAAGATCGATAGA,2.36,1.81,1.95,1.28,1.16,1.07,0.22,2.35
AACTCTAGGTAAAGATAGTTCAGTGAATGCAAAT,1.06,0.458,0.642,0.162,0.119,0.754,-0.108,0.243
CCTTACGGGTCACGAGGTTAGAGCACGACGAGCG,3.63,6.04,5.46,2.04,6.47,3.45,0.765,1.84
ATCTCGAGGTAAAGTTCAGTGAAAGATCGATAGA,2.23,2.68,2.72,0.929,1.7,1.71,-0.0248,1.71
ATATGTAGGTTAGCTGGGGTCATTGAGACTAGGC,3.66,4.03,2.91,1.82,5.63,4.83,3.21,5.12
ATCGAAAGGCCGTGAGGTGAGTATACAGAAAGGC,0.911,1.47,1.42,-0.765,0.904,1.93,0.902,-0.0558
GCAGACAGGTGAAACGCAGGTAACGCAGGGTGGC,0.284,1.13,0.47,-0.945,0.641,1.51,-0.416,-0.757
CCTAGTTGGTCAAAGTCACACACGCTATAGGTAC,1.28,0.912,1.23,0.833,0.561,0.212,0.467,0.811
AGAATGAGGTTACCAAAGATCACGGAAACGCTTG,1.02,2.24,1.89,1.17,2.95,3.03,0.696,0.151
GTCCCAAGGTGAATAGGTCGTTGATGAGTAGGCG,2.13,2.88,1.42,-0.179,1.67,2.06,0.76,0.582

Sequence,PBM binding z-score [1],PBM binding z-score [2],PBM binding z-score [3],PBM binding z-score [4],PBM binding z-score [5],PBM binding z-score [6],PBM binding z-score [7],PBM binding z-score [8]
CCTTACGGGTCACTGCCAGGTTATAGCATTTGGA,3.13,5.43,4.16,1.46,4.62,3.4,0.811,1.47
CTACCAAGGTGAACCAGGTCGTTGATTACTATTC,1.75,1.44,1.26,0.903,1.76,3.09,1.85,1.28
AGAATGAGGTGATACGTAGATCAGGGAAGAAAGT,0.297,0.451,0.546,-0.351,0.719,1.57,0.357,-0.382
ACTATTAGTTGATACGAGGGCAACCGATAGGTTG,1.59,1.03,0.921,1.04,0.536,2.55,0.673,0.979
CCGACTGGGGCAAAGGTTACTATACTCAGTACGA,1.74,2.75,1.37,0.148,2.8,1.44,-0.197,0.164
ATCTCTAGGTAAAAAGTTCAGTGAAAGAGAGGAC,2.67,2.69,2.46,0.695,1.04,1.22,0.595,1.56
CCAGACAGGTGTAAGGTAACTCAGTCTGGTACGC,-0.201,-0.0982,-0.292,0.0922,-0.0847,1.59,1.21,0.39
GTGACTGGGGCATCAGCAGGTTACCATAACTTAA,1.3,1.36,0.86,-0.0186,0.481,1.09,0.198,-0.0019
AGAACGAGGACAATGAGTTGATAGCACGGGTGGC,0.202,0.444,1.06,1.31,0.454,2.19,1.15,2.33
GATACAGGGTCAAGGCCGGAGTACGCGTATTGAT,3.43,5.35,5.4,2.23,5.79,3.46,1.03,1.78
TGTCAAAGTTCAAAGATAACGTAAGTATCCACAC,3.35,5.44,6.18,4.22,4.6,1.86,-0.41,3.32
ACTAGCATGCCAAGGGTCACTCAAGATTAGTCCG,3.83,3.77,3.69,0.719,3.91,2.75,0.299,1.64
ATACCAAGGTGAACGTGAGGTCGTTGATACTAAC,2.68,3.63,1.98,1.19,2.68,4.11,3.14,3.61
CCTAGCAGGCCAGTGTCACTCAAGCATTTCGCTT,0.0425,-0.0888,-0.171,0.13,-0.38,-0.213,-0.656,-0.509
TATACAGGGTCAAAGGCCAGAGCACGAATGTCGA,3.57,5.66,5.23,3.1,6.87,3.46,0.672,2.9
TCTAGTTAGTCAAAGGTCACACACTCGAAATGCG,4.84,6.12,5.68,2.03,7.09,3.97,1.9,2.57
TCATATAGGTAAACGTGAAAGTCGAACGATATGA,-0.329,0.415,0.326,0.8,0.894,-0.0868,-0.279,-0.33
ATACGAAGGTGATCGTGAGGTCGTTGATACTAAC,1.55,2.15,0.985,0.65,1.6,3.28,1.94,2.48
CCTAGCAGGCCAGGATCACTCAAGCATTTCGCTT,-0.596,-0.33,-0.385,-0.0229,-0.232,-0.455,-0.257,-0.251

Sequence,PBM binding z-score [1],PBM binding z-score [2],PBM binding z-score [3],PBM binding z-score [4],PBM binding z-score [5],PBM binding z-score [6],PBM binding z-score [7],PBM binding z-score [8]
CCTACTGGGCCATCAGGTCATGGATATCAACGTT,2.95,2.25,2.22,-0.124,1.66,3.47,3.47,0.959
ATCCCTAGGTAAAGATAGTTCAGTGAATGCAAAT,1.19,0.428,0.526,0.103,0.295,0.844,0.169,0.524
CCTACTGGGCCATTCAGAGGTCATTAATCATATG,3.81,4.21,2.91,0.793,3.48,3.13,1.35,3.11
GCTGCTAGGTCAACTGCTGGTCAGCTAAAGCTCG,3.54,5.38,5.45,1.4,2.79,2.92,0.954,-0.195
ACTTACGGGTCAACGAGGTTATAGAACGCGTATA,3.89,5.69,5.34,2.56,6.54,4.21,1.21,3.53
GGAACGAGGGCAAAGTTGATAGCATCTGTCGACG,1.33,2.18,1.82,2.76,2.22,1.25,-0.111,1.21
AGAATGAGGTTATACGTAGTTCAGGGAAGAAAGT,1.63,3.82,1.45,1.54,2.57,2.55,0.588,1.61
GCTAGCAGGCCATTTGAGTCACTCAATGACGGGC,-0.381,-0.0759,0.0765,-0.0136,-0.11,0.249,-1.02,-0.525
AGCTCTAGGTAACAAGTTCAGTGAAAGAGAGGAC,1.92,1.12,1.23,0.916,0.551,1.49,0.681,2.64
CCTTACGGGTCACTCCAGATTATAGCATCGGAGT,2.58,4.16,3.98,1.28,3.98,2.65,0.098,1.39
CCGACTAGGGCATAAGGTTACCATAAGCCAGCCC,1.76,2.19,1.34,-0.152,1.35,2.17,1.08,-0.17
CCTATTTGTTGACCATAAGGGCAACCGAAGCTCG,2.18,0.901,1.09,0.849,0.768,1.78,1.89,0.782
TCATACAGGTAAATGCTAGGTGAAAGTCCGATCT,0.654,0.462,0.278,1.48,0.593,1.47,0.878,0.146
AGAATGAGGCTATTAAGATCAGGGAATTGCGGTC,-0.0206,-0.0314,0.143,0.0802,0.257,0.48,-0.292,-0.448
AGAGACAGGTGAGTGAAGGTAACTCAGCTGGACG,0.498,0.327,0.547,-0.787,0.592,1.75,0.04,-0.14
ATCTGTAGGTTACATCCGGGTCATTCAGGCTATG,3,3.79,2.18,1.17,3.04,3.81,2.84,2.67
AGAACGAGGGCACGCTGAGTTTATAGCAGAGTAG,1.45,2.31,2.32,2.18,1.5,2.15,-0.111,4.06
CCTGCTAGGTCATTGGTCAGCTAAAGCAGCTCGC,3.25,3.88,4.43,3.02,2.61,2.79,1.24,1.27
GCGACCGGGGCAAAGCAGGTTACCATAAGGTTGG,1.47,1.97,1.54,-0.485,0.949,3.71,-0.0146,-0.132
